Results published in PubChem BioAssay (NCI).
Values joined by “and” are separate entries in the source; they are usually repeats but may differ in a detail not shown here. Equal entries are not always repeated. Compounds without any hit were thinned out: in the full panel of roughly 83,000, 20% have a hit.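 Step 1: grow cells in 96-well plates. Step 2: add test compound at a single concentration. Step 3: incubate 48 h. Step 4: record percent growth.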 Active and inactive are the calls of the source. The calls were made as follows: active = growth percent below 10; inactive = the rest.

Legend:
Assay in all cases: NCI-60 one-dose screen, 48 h (100 = growth as untreated, 0 = no growth, -100 = all killed)
Conditions in all cases: 10 µM unless noted
SR leukemia = test system: SR leukemia
RPMI-8226 leukemia = test system: RPMI-8226 leukemia
OVCAR-8 ovarian = test system: OVCAR-8 ovarian
OVCAR-5 ovarian = test system: OVCAR-5 ovarian
OVCAR-4 ovarian = test system: OVCAR-4 ovarian
SK-OV-3 ovarian = test system: SK-OV-3 ovarian
IGROV1 ovarian = test system: IGROV1 ovarian
OVCAR-3 ovarian = test system: OVCAR-3 ovarian
HS 578T breast = test system: HS 578T breast
NCI/ADR-RES ovarian = test system: NCI/ADR-RES ovarian
T-47D breast = test system: T-47D breast
MDA-MB-435 melanoma = test system: MDA-MB-435 melanoma
SW-620 colon = test system: SW-620 colon
MCF7 breast = test system: MCF7 breast
HCT-116 colon = test system: HCT-116 colon
HCC-2998 colon = test system: HCC-2998 colon
KM12 colon = test system: KM12 colon
BT-549 breast = test system: BT-549 breast

Measured: growth

CN1CCN(c2ccc(Nc3ncc(C(N)=O)c(NCCCNC(=O)C4CCC4)n3)cc2)CC1
inactive: SR leukemia 30.1% | RPMI-8226 leukemia 101% | OVCAR-8 ovarian 71.6% | OVCAR-5 ovarian 116% | OVCAR-4 ovarian 73.1% | SK-OV-3 ovarian 37.8% | IGROV1 ovarian 85.7% | OVCAR-3 ovarian 13.3% | HS 578T breast 67.2% | NCI/ADR-RES ovarian 105% | T-47D breast 107% | MDA-MB-435 melanoma 66.9% | SW-620 colon 70.9% | MCF7 breast 48.9% | HCT-116 colon 43.2% | HCC-2998 colon 85.6% | KM12 colon 82.1%

O=C(NNc1ccccc1)c1ncc[nH]1
inactive: SR leukemia 104% | RPMI-8226 leukemia 53.5% | OVCAR-8 ovarian 80.9% | OVCAR-5 ovarian 65.3% | OVCAR-4 ovarian 48.4% | SK-OV-3 ovarian 81.2% | IGROV1 ovarian 71.1% | OVCAR-3 ovarian 64.3% | HS 578T breast 89.2% | NCI/ADR-RES ovarian 78.6% | T-47D breast 43.6% | MDA-MB-435 melanoma 24.2% | SW-620 colon 60.7% | MCF7 breast 56.5% | HCT-116 colon 64.4% | HCC-2998 colon 60.6% | KM12 colon 29.5%

Cc1ccc(Cl)cc1N1CCN(C(=O)[C@@H]2C[C@@H]2c2ccc(F)cc2)CC1
inactive: SR leukemia 80.4% | RPMI-8226 leukemia 62.9% | OVCAR-8 ovarian 90.5% | OVCAR-5 ovarian 94.4% | OVCAR-4 ovarian 85.9% | SK-OV-3 ovarian 90.3% | IGROV1 ovarian 71.1% | OVCAR-3 ovarian 95.3% | HS 578T breast 90.9% | T-47D breast 83.4% | BT-549 breast 97.6% | MDA-MB-435 melanoma 97.6% | SW-620 colon 101% | MCF7 breast 90.6% | HCT-116 colon 68.8% | HCC-2998 colon 98.8%

Nc1nc2ccccc2c2c(=O)c3ccc(Cl)cc3sc12
inactive: SR leukemia 84.4% | RPMI-8226 leukemia 95.7% | OVCAR-8 ovarian 103% | OVCAR-5 ovarian 101% | OVCAR-4 ovarian 92.1% | SK-OV-3 ovarian 98.4% | IGROV1 ovarian 102% | OVCAR-3 ovarian 104% | HS 578T breast 89.3% | T-47D breast 53.9% | BT-549 breast 94.3% | MDA-MB-435 melanoma 101% | SW-620 colon 76% | MCF7 breast 29.9% | HCT-116 colon 82.1% | HCC-2998 colon 114% | KM12 colon 87.5%

CS(=O)(=O)Nc1cc(-c2ccc3ncnc(Nc4ccc(F)c(Cl)c4)c3c2)cnc1Cl
inactive: OVCAR-8 ovarian 15.8% | OVCAR-5 ovarian 15.3% | OVCAR-4 ovarian 17.6% | NCI/ADR-RES ovarian 34.2% | SW-620 colon 13.8% | HCC-2998 colon 16.1%
active: SR leukemia 0.546% | RPMI-8226 leukemia -24% | SK-OV-3 ovarian -19.6% | IGROV1 ovarian -14.1% | OVCAR-3 ovarian -22.6% | HS 578T breast -11.5% | T-47D breast -7.45% | MDA-MB-435 melanoma 9.94% | MCF7 breast 5.44% | HCT-116 colon 1.28% | KM12 colon 7.66%

Cc1cc2nc(C(Cl)Cl)nc(-c3ccc(Cl)cc3)n2n1
inactive: OVCAR-8 ovarian 12.8% | T-47D breast 27.4%
active: SR leukemia 9.87% | RPMI-8226 leukemia -7.69% | OVCAR-5 ovarian -0.203% | OVCAR-4 ovarian -19.6% | SK-OV-3 ovarian -6.97% | IGROV1 ovarian 5.11% | OVCAR-3 ovarian -26.6% | HS 578T breast -32% | NCI/ADR-RES ovarian -6.58% | MDA-MB-435 melanoma -25.2% | SW-620 colon -36.6% | MCF7 breast 2.98% | HCT-116 colon -2.01% | HCC-2998 colon -77% | KM12 colon -27.2%

ON=C1CCCCCCCC1
inactive: SR leukemia 90.9% and 97.5% | RPMI-8226 leukemia 103% and 102% | OVCAR-8 ovarian 102% and 107% | OVCAR-5 ovarian 103% and 105% | OVCAR-4 ovarian 115% and 113% | SK-OV-3 ovarian 100% and 103% | IGROV1 ovarian 113% and 111% | OVCAR-3 ovarian 111% | HS 578T breast 107% and 108% | NCI/ADR-RES ovarian 103% and 105% | T-47D breast 97.7% and 99.2% | MDA-MB-435 melanoma 103% and 113% | SW-620 colon 108% and 105% | MCF7 breast 98.9% and 91.3% | HCT-116 colon 105% and 104% | HCC-2998 colon 100% and 103% | KM12 colon 97% and 97.8%

C=C1C(=O)O[C@H]2[C@H]1CC/C(COC(=O)NCc1ccc(Cn3c(=O)sn(CCCI)c3=O)cc1)=C\CC[C@@]1(C)O[C@@H]21
inactive: OVCAR-8 ovarian 37.7% | OVCAR-5 ovarian 71.1% | OVCAR-4 ovarian 17.7% | SK-OV-3 ovarian 101% | HS 578T breast 78.4% | NCI/ADR-RES ovarian 102% | BT-549 breast 40.8% | MDA-MB-435 melanoma 17.5% | HCC-2998 colon 104% | KM12 colon 100%
active: SR leukemia 8.4% | RPMI-8226 leukemia -6.45% | IGROV1 ovarian -0.0888% | OVCAR-3 ovarian -33.4% | T-47D breast 8.47% | SW-620 colon -42.9% | MCF7 breast 4.45% | HCT-116 colon -52%
